Source: paper PMC5869772, “Quantitative profiling of BATF family proteins/JUNB/IRF hetero-trimers using Spec-seq”

Assays:
Assay in all cases: Spec-seq (EMSA and sequencing of bound and unbound bands); 100 nM BATFx-JUNB, 1 uM dsDNA library, 50 mM K acetate, 20 mM Tris-acetate, 10 mM Mg acetate, 100 ug/ml BSA, pH 7.9, 10% glycerol, 30 min on ice; native 9% PAGE at 4 C; low values mean tight binding
Conditions in all cases: protein: recombinant;recombinant; tags: N-terminal mCherry-TEV, cleaved off;C-terminal 6His; copies: 1;1; dsDNA, one strand shown
BATF;JUNB = target: T1, BATF;JUNB (human;human, UniProt Q16520;P17275 1-125;148-347, |)
T1 sequence 1: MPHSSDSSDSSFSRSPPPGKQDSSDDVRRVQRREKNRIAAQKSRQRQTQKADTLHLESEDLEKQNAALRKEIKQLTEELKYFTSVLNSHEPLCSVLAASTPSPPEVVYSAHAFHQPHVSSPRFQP
T1 sequence 2: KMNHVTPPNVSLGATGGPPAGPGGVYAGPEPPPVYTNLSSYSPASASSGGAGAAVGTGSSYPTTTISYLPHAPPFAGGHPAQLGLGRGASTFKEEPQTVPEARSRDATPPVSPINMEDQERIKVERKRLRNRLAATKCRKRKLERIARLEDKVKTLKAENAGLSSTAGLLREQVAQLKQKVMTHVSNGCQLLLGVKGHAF
How it was run: (§1)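 The protein, at 100 nM, was incubated with 1 μM double-stranded degenerate DNA library for 30 min on ice in NEB Cutsmart buffer with 10% glycerol, then resolved by native 9% PAGE at 4 °C. Excised bound and unbound bands were PCR-barcoded and Illumina-sequenced, and each sequence's relative binding energy in kT is −ln of its bound/unbound read-count ratio.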

BATF2 (bZIP);JUNB = target: T2, BATF2 (bZIP);JUNB (human;human, UniProt Q8N1L9;P17275 1-142;148-347, |)
T2 sequence 1: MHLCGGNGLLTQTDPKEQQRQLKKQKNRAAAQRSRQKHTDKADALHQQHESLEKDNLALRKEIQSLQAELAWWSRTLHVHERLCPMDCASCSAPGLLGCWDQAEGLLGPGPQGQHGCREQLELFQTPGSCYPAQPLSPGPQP
T2 sequence 2: T1 sequence 2
How it was run: as §1

BATF3;JUNB = target: T3, BATF3;JUNB (human;human, UniProt Q9NR55;P17275 1-127;148-347, |)
T3 sequence 1: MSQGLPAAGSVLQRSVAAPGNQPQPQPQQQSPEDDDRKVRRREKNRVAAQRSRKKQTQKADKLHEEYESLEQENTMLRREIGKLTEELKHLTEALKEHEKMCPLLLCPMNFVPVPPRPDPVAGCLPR
T3 sequence 2: T1 sequence 2
How it was run: as §1

| Sequence | binding signal (BATF;JUNB) [kT] | binding signal (BATF2 (bZIP);JUNB) [kT] | binding signal (BATF3;JUNB) [kT] |
| --- | --- | --- | --- |
| GATAGTCTCATTTTCACCCCGTGAAATGACTCCTTTGTTCCATTACAGTATCTGT | 0.0649 | 0.734 | 0.584 |
| GATAGTCTCATTTTCACCCCGTGAAAATGGGTCATTGTTCCATTACAGTATCTGT | -0.00523 | 0.62 | 0.203 |
| GATAGTCTCATTTTCACCCCGTGAAATGAGACACTTGTTCCATTACAGTATCTGT | 0.71 | 1.71 | 1.3 |
| GATAGTCTCATTTTCACCCCGTGAAATGATGTCATTGTTCCATTACAGTATCTGT | -0.738 | -0.708 | -1.63 |
| GATAGTCTCATTTTCACCCCGTGAAAGCGAGTCATTGTTCCATTACAGTATCTGT | -0.514 | 0.234 | -0.148 |
| GATAGTCTCATTTTCACCCCGTGAAATTACTCATTTGTTCCATTACAGTATCTGT | -0.755 | -0.323 | -0.827 |
| GATAGTCTCATTTTCACCCCGTGAAATGACTCATTTGTTCCATTACAGTATCTGT | -0.896 | -0.796 | -1.24 |
| GATAGTCTCATTTTCACCCCGTGAAATGACTCCATTGTTCCATTACAGTATCTGT | -0.151 | 0.566 | 0.168 |
| GATAGTCTCATTTTCACCCCGTGAAACGACTCATTTGTTCCATTACAGTATCTGT | -0.317 | 0.616 | 0.267 |
| GATAGTCTCATTTTCACCCCGTGAAATGAAGTCATTGTTCCATTACAGTATCTGT | -0.461 | 0.0362 | -0.997 |
| GATAGTCTCATTTTCACCCCGTGAAAGTGTGTCATTGTTCCATTACAGTATCTGT | -0.342 | -0.00937 | -0.359 |
| GATAGTCTCATTTTCACCCCGTGAAATGAGGCATTTGTTCCATTACAGTATCTGT | 0.568 | 1.08 | 0.744 |
| GATAGTCTCATTTTCACCCCGTGAAAACGAGTCATTGTTCCATTACAGTATCTGT | -0.809 | -0.0168 | -0.328 |
| GATAGTCTCATTTTCACCCCGTGAAATGACGTCGTTGTTCCATTACAGTATCTGT | -0.291 | 0.27 | -0.759 |
| GATAGTCTCATTTTCACCCCGTGAAACTGAGTCATTGTTCCATTACAGTATCTGT | -1.39 | -0.852 | -1.63 |
| GATAGTCTCATTTTCACCCCGTGAAATGAGTGACTTGTTCCATTACAGTATCTGT | 0.0645 | 0.827 | 0.384 |
| GATAGTCTCATTTTCACCCCGTGAAAATGAGTCATTGTTCCATTACAGTATCTGT | -1.25 | -1.01 | -1.35 |
